# Results taken from PubChem BioAssay (NCATS).
# Records with an inconclusive call do not appear. Values without a mark were called inactive. The source made the active and inactive calls. The call rests on the fitted dose curve.
# Target: Retinoic acid receptor RXR-alpha (Homo sapiens) (UniProt P19793)
# Assay: qHTS assay for small molecule agonists of retinoid X receptor alpha signaling (AID 588544)
# Details: HEK293T RXRa-UAS-bla, beta-lactamase reporter, 18 h; series mostly up to 76.7 µM; activation: at the top concentration
# Source text: NIH Chemical Genomics Center [NCGC] U.S. Environmental Protection Agency [EPA] National Institutes of Environmental Health Sciences [NIEHS] National Toxicology Program [NTP] NCGC Assay Overview The Retinoid X receptor (RXR), a nuclear hormone receptor is expressed in liver, spleen, placenta, epidermis, central nervous system. These receptors are able to form homo and heterodimers with other nuclear receptors and due to this heterodimerizing ability, RXR functions as master regulators producing diverse physiological effects. Three subtypes of RXR exist; alpha, beta and gamma. Retinoid X receptor alpha (RXR-alpha) has potential roles in metabolic signaling pathways, skin alopecia, dermal cysts, cardiac development, insulin sensitization etc. Therefore screening environmental chemicals on RXR-alpha signaling can be used for the studies focused on such therapeutic applications.
# NCGC Assay Protocol Summary Using a beta-lactamase reporter-gene under control of Retinoid X receptor--alpha (RXR-alpha) response element, a cell-based assay [GeneBLAzer (RXR-alpha -UAS-bla assay developed by Invitrogen] was used to measure RXR-alpha ligands signaling. GeneBLAzer RXR-alpha -UAS-bla HEK293T cells were used with assay medium containing 2% charcoal-stripped FBS. The assay was performed in clear bottom black Greiner 1536-well plates. 9-cis-retinoic acid was used in the screen as the positive control. Library compounds were measured for their ability to stimulate the reporter gene activity. Compounds were screened in a titration series in 1536-well format. The fluorescence intensity (405 nm excitation, 460/530 nm emission) was measured using an EnVision plate reader. Data was normalized relative to 9-cis-retinoic acid control (500 nM, 100%), and DMSO only wells (basal, 0%). Concentration-response titration points for each compound were fitted to the Hill equation yielding concentrations of half-maximal stimulation (EC50) and maximal response (efficacy) values. qHTS protocol for RXR-alpha beta-lactamase assay in agonist mode [Step] [Parameter] [Value] [Description] 1. Reagent; 6 uL; 2500 cells/well 2. Incubation; 37 C for 4 hrs 3. Compounds; 23 nL; 0.59 nM to 92 uM 4. Controls (9-cis-retinoic acid); 23 nL, - One column with dose response, start 38 uM, 1:3 dilutions in duplicates - Final concentrations of 500 nM and 50 nM in two columns 5. Incubation; 37 C for 18 hrs 6. Detection reagent; 1 uL of CCF4-dye 7. Incubation; RT for 2 hrs 8. Detection; Fluorescence; Envision plate reader
# Sequence of Retinoic acid receptor RXR-alpha (Homo sapiens) (P19793 whole entry, looked up): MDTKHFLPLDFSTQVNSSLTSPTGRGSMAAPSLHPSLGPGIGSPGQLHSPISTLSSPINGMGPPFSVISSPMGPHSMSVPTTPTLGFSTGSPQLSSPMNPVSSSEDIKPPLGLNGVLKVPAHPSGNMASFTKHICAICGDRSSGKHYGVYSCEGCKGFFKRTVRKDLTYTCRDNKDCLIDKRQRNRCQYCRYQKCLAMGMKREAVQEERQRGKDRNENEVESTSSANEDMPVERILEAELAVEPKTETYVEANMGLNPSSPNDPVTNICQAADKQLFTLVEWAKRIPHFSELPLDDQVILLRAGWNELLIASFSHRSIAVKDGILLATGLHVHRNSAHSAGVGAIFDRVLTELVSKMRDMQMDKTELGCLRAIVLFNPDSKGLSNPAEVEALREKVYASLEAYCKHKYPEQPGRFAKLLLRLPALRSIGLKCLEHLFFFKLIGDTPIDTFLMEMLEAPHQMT
Structure (SMILES),activation [%],outcome
Nc1ccc([N+](=O)[O-])cc1[N+](=O)[O-],-5.59,–
CC(C)[N+](=O)[O-],-0.0695,–
Oc1cccc(Cl)c1,5.67,–
O=[N+]([O-])c1cc(Cl)c(Cl)c(Cl)c1,-9.73,–
CC(C)Br,6.11,–
Cc1cccc(N)c1C,6.38,–
CCCCC(=O)Cl,5.32,–
Oc1ccc(Cl)c(Cl)c1Cl,-2.05,–
ClCCOCCCl,4.4,–
C=CCCl,7.07,–
ClP(Cl)(Cl)(Cl)Cl,-4.16,–
Oc1c(Cl)c(Cl)cc(Cl)c1Cl,-20.3,–
CC(C)(Cl)[N+](=O)[O-],2.89,–
C=CCOCC1CO1 (stereo not given),1.7,–
COc1cc(-c2ccc(N)c(OC)c2)ccc1N,–,inactive
c1ccc(Nc2ccc(Nc3ccccc3)cc2)cc1,-15.9,–
Oc1ccc(Cl)c(Cl)c1,4.54,–
N#CC(Cl)(Cl)Cl,-1.32,–
CCSC(=O)N1CCCCCC1,–,inactive
O=Cc1ccc2c(c1)OCO2,-14.2,–

Structure (SMILES),activation [%],outcome
CCCCOCC1CO1 (stereo not given),0.436,–
CCCCC#N,-5.01,–
CCCCNC(=O)n1c(NC(=O)OC)nc2ccccc21,-27.9,–
c1ccoc1,8.26,–
COc1ccccc1N,-0.876,–
Nc1ccc(Oc2ccc(N)cc2)cc1,–,inactive
O=[N+]([O-])c1ccccc1O,0.769,–
c1ccc(N=NNc2ccccc2)cc1,-13.3,–
Cc1ccc2c(c1N)C(=O)c1ccccc1C2=O,–,inactive
N#CCCCCC#N,-0.703,–
O=C(O)C(Cl)(Cl)Br,5.49,–
CC(C)OC(=O)Cc1ccccc1,-1.03,–
Cc1cc(C)cc(OP(=O)(Oc2cc(C)cc(C)c2)Oc2cc(C)cc(C)c2)c1,-4.72,–
BrCC(Br)C1CCC(Br)C(Br)C1 (stereo not given),-4.23,–
Clc1cc(Cl)c(Cl)c(Cl)c1,3.91,–
CN(C)C(=O)Nc1ccc(Cl)cc1,–,inactive
Nc1ccc2ccccc2c1,2.13,–
O=P(OCCCl)(OCCCl)OCCCl,13.4,–
CN(C)C(=O)Nc1cccc(C(F)(F)F)c1,–,inactive
C=CC(=O)OCC(CC)CCCC (stereo not given),–,inactive
